PubChem BioAssay (NCI)
This is part of a sample that, as a whole, favours compounds with a hit. Of some 83,000 tested, about 20% had one in any assay.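 The endpoint reported here, percent growth, reads 100 for growth as untreated, 0 for no net growth and -100 for all cells dead.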 Values without a mark were called inactive. The source made the active and inactive calls. The calls were made as follows: active = growth percent below 10; inactive = the rest.

How the values were obtained:
Assay in all cases: NCI-60 one-dose screen, 48 h (100 = growth as untreated, 0 = no growth, -100 = all killed)
Settings in all cases: 10 µM unless noted
[1] = test system: EKVX NSCLC
[2] = test system: SN12C renal
[3] = test system: UO-31 renal
[4] = test system: TK-10 renal
[5] = test system: ACHN renal
[6] = test system: CAKI-1 renal
[7] = test system: A498 renal
[8] = test system: CCRF-CEM leukemia
[9] = test system: MOLT-4 leukemia
[10] = test system: SR leukemia

SMILES	growth [1]	growth [2]	growth [3]	growth [4]	growth [5]	growth [6]	growth [7]	growth [8]	growth [9]	growth [10]
O=C(Nc1ccc(Br)cc1F)c1cc(I)ccc1O	43.8%	5.88% (active)	2.04% (active)	12.9%	6.1% (active)	-16.8% (active)	-40.9% (active)	11.9%	–	–
O=c1oc2ccc(I)cc2c(=O)n1-c1ccc(Cl)cc1F	9.47% (active)	2.21% (active)	2.47% (active)	10.5%	3.57% (active)	-16.9% (active)	-68.3% (active)	7.77% (active)	-11.1% (active)	–
O=c1oc2ccc(F)cc2c(=O)n1-c1ccc(Cl)cc1F	9.11% (active)	1.59% (active)	1.41% (active)	5.92% (active)	1.55% (active)	-21.5% (active)	-51% (active)	12.7%	-5.46% (active)	–
Nc1ccc(-n2c(=O)oc3ccc(Cl)cc3c2=O)c(Cl)c1	4.42% (active)	-0.532% (active)	0.242% (active)	8.25% (active)	5.28% (active)	-21.5% (active)	-67% (active)	0.0077% (active)	–	–
CC[C@]1(O)C[C@@H]2CN(CCc3c([nH]c4ccccc34)[C@@](C(=O)OC)(c3cc4c(cc3OC)N(C)[C@H]3[C@@](O)(C(=O)OC)[C@H](OC(=O)CCCBr)[C@]5(CC)C=CCN6CC[C@]43[C@@H]65)C2)C1	31%	23.9%	37.7%	46.5%	28.2%	9.84% (active)	-1.7% (active)	6.76% (active)	17.3%	–
O=C(Nc1ccc(Br)cc1F)c1cc(F)ccc1O	7.73% (active)	3.29% (active)	6.93% (active)	3.6% (active)	1.78% (active)	-16.7% (active)	-68.8% (active)	7.49% (active)	0.344% (active)	–
COc1ccc(/C=C/C(=O)c2c(C)nc3ccccc3c2/C=C/c2ccccc2)c(OC)c1	76.9%	84.3%	61.4%	123%	79.5%	55.9%	97.3%	76.5%	48.6%	–
O=c1oc2ccc(Br)cc2c(=O)n1-c1ccc(F)cc1F	39%	6.17% (active)	3.24% (active)	11.6%	4.95% (active)	-16.6% (active)	-39% (active)	14.1%	17.5%	–
Cc1ccc2sc3c(NCCCNCCO)nc4ccccc4c3c(=O)c2c1	57.3%	72.8%	48.6%	66.9%	6.81% (active)	56.7%	65.8%	10.8%	-39.3% (active)	2.94% (active)
CSc1nc2c(c(=O)n1C)N=C1c3ccccc3C(=O)C1C(c1ccccc1)N2 (centres undefined)	75.4%	138%	71.1%	101%	75.5%	53.4%	99.9%	82.6%	84%	27.1%
Cc1ccc2cccc(Oc3ccc(Nc4ncnc5onc(-c6ccccc6)c45)cc3)c2n1	85.5%	83.9%	55.6%	86.6%	80.1%	89.2%	13%	80.7%	72.2%	67%
O=C1NC(=S)NC(=O)C1=Cc1cn(Cc2cn(Cc3cccc4ccccc34)nn2)c2ccccc12	96.4%	94.4%	67.7%	134%	96%	80.3%	83.7%	98.7%	96.2%	–
O=C1c2cc(I)ccc2Oc2cc([N+](=O)[O-])ccc2N1c1ccc(Cl)cc1F	93.5%	90.8%	63.6%	120%	90.3%	63.9%	91.4%	76.8%	56.6%	–
O=C(NCc1ccccc1)C1CN(c2ccc(Cl)cc2)N(c2ccc(Cl)cc2)C1=O (centres undefined)	87.8%	91%	55.9%	95.7%	94.7%	75.4%	73.4%	73.4%	64.3%	34.3%
CSc1nc2c(c(=O)[nH]1)N=C1c3ccccc3C(=O)C1C(c1ccc(F)cc1)N2 (centres undefined)	74.8%	87.7%	62.8%	78.2%	59.1%	25.8%	88.2%	52.5%	76%	31.5%
O=C(c1ccccc1)N(C(=S)NCCc1ccc(Cl)cc1)c1ccccc1	96.3%	110%	80%	82.5%	108%	93.2%	95.3%	61.3%	47.6%	–
Cc1ccc2[nH]c(=O)cc(-n3nncc3Cn3c4ccccc4c4ccccc43)c2c1	98.2%	101%	73.7%	118%	90%	85%	80%	99.5%	101%	103%
O=S(=O)(Nc1ncccn1)c1ccc(NC2Nc3nc4ccccc4nc3S2)cc1 (centres undefined)	90.7%	97.7%	78.5%	109%	98.5%	94%	99.3%	104%	99.7%	102%
O=C(c1ccccc1)N(CCc1ccc(Cl)cc1)C(=S)N(C(=O)c1ccccc1)c1ccccc1	102%	100%	81.7%	97.4%	110%	96.9%	92.3%	8.54% (active)	28.7%	–
O=C1c2cc(Br)ccc2Oc2cc([N+](=O)[O-])ccc2N1c1ccc(I)cc1F	91.9%	94.2%	73%	112%	99.7%	84.9%	98.9%	96.8%	85%	–
COc1cc(/C=C2\CCC/C(=C\c3cc(CN4CCOCC4)c(O)c(OC)c3)C2=O)cc(CN2CCOCC2)c1O	54.3%	29.3%	52.6%	53.8%	25.1%	46.1%	58.6%	14.8%	11%	38%
CC1=CCC(OC(=O)C(C)(C)CCC(O)(C(=O)OC2(C(C)C)CCC3(C)OC3C2)C(C)C)(C(C)C)CC1 (centres undefined)	-63% (active)	-43.8% (active)	-99.2% (active)	-99.2% (active)	-94.8% (active)	-100% (active)	-83.1% (active)	-19.2% (active)	-30.3% (active)	11.3%
O=C(CCc1nnc2sc(-c3ccc(Cl)cc3Cl)nn12)c1nc2ncccc2[nH]1	-26.2% (active)	-7.29% (active)	-82% (active)	-31.6% (active)	-48% (active)	-15.7% (active)	-68.6% (active)	6.98% (active)	5.44% (active)	–
COc1cccc(/C(C#N)=C/c2nc3c(N4CCOCC4)nc(Cl)nc3n2C)c1	-77.3% (active)	12.8%	-95.9% (active)	-65.6% (active)	-98% (active)	-92.1% (active)	-2.48% (active)	2.67% (active)	-19.4% (active)	5.6% (active)
O=S1(=O)N(Cc2ccccc2)[C@@H](Cc2ccccc2)C2O[C@H]2[C@H](Cc2ccccc2)N1Cc1ccccc1 (some centres undefined)	24%	47.8%	68.1%	71%	41.2%	33.8%	65.4%	29.5%	35.4%	29.6%
COc1ccc(C2=NN(/C=C3\SC(=O)NC3=Nc3ccc(F)cc3)C(c3ccc(F)cc3)C2)cc1 (centres undefined)	82.2%	98.3%	73.4%	87.9%	93.7%	89.1%	93.8%	102%	98.4%	106%
COc1ccc(C2C3=C(COC3=O)N(CCO)c3cc4c(cc32)CCC4)cc1 (centres undefined)	66.7%	95.1%	75.7%	77.9%	67.7%	48%	73.2%	64.3%	45.4%	35.8%
O=C(Nc1ccc(N2CCNCC2)cn1)c1[nH]ncc1Nc1ncnc2sc3c(c12)CCC3	83.8%	53.6%	72.6%	95.2%	-76.5% (active)	54.3%	70.2%	-7.26% (active)	14.3%	0.52% (active)
